# Laboratory results: PubChem BioAssay AID686978 (National Center for Advancing Translational Sciences (NCATS), 2013)
# Among all 420,000 compounds or so, about 64,000 (15%) were called active. About 27% were inconclusive and are not listed. Not all results are given here. Values without a mark were called inactive. Calls follow the shape of the dose curve; as a rule, active = well fitted inhibition curve with a large enough effect; inconclusive = small, poorly fitted or top-dose-only effect; inactive = flat fitted curve, though single readings scatter.
# Experiment: qHTS for Inhibitors of human tyrosyl-DNA phosphodiesterase 1 (TDP1): qHTS in cells in absence of CPT; also: nearly all actives have a fitted effect of over 55% in size
# Details: DT40 Tdp1-/- hTDP1 cells, no CPT, ATP luminescence, 48 h; activity change, negative = growth inhibition: at 46.2 µM (top of the series)
# Outline: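 Luminescent ATP content (CellTiter-Glo) served as the growth readout. Knockout chicken DT40 cells expressing human TDP1 were exposed to compounds without camptothecin for a minimum 48 hr at 37 °C.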
# % is scaled to controls: 0 for no effect and ±100 for the full control effect; potency is read from the fitted curve at half-maximal effect.
Compound,"activity change, negative = growth inhibition",Potency
COc1ccc(C)cc1NC(=O)Nc1ccccc1SC,-14%,
Cc1cc(-c2nc(C)c(-c3nnc(SCC(=O)Nc4ccccc4)n3C)s2)no1,4.42%,
COc1ccc(C(=O)OCC(=O)Nc2cc(C)on2)cc1F,0.457%,
C=CCn1c(SCc2ccc(C(=O)NCCO)cc2)nc2ccccc2c1=O,-14.1%,
O=C1c2cccc3cccc(c23)N1CN1CCN(c2ccccn2)CC1,4.31%,
CC1CN(C(=S)Nc2ccc(S(N)(=O)=O)cc2)CC(C)O1 (stereo not given),11%,
COc1cc(NC(=O)c2cc3ccc4cccnc4c3[nH]2)cc(OC)c1OC,-8.52%,
CN(c1ccc(OCC(=O)O)cc1)S(=O)(=O)c1ccc2ccccc2c1,-8.74%,
COc1cccc(C(=O)Nc2ccc3oc(-c4ccc5ccccc5c4)nc3c2)c1,,10.3 µM (active)
CCc1nn(CC(=O)Nc2cccc(C)c2C)c(=O)c2cc3sccc3n12,-9.08%,
Cc1c(NC(=O)Nc2ccccc2Cl)sc(=S)n1C,9.06%,
c1ccc2c(c1)OC1OC2Oc2ccccc21,-15.1%,
N#C/C(=C1/CCCN1)c1ccccn1,4.88%,
CN(CC(=O)Nc1ccc(F)c(F)c1F)C(=O)C1CC(=O)N(C2CCCC2)C1 (stereo not given),-24.1%,
COc1ccc(C(=O)O/N=C(\N)c2ccccn2)cc1[N+](=O)[O-],-20.5%,
COc1cc(CN(C)Cc2nc3cc(C(F)(F)F)ccc3c(=O)[nH]2)ccc1OC(F)F,,18.4 µM (active)
CCCCN(C=O)c1c(CC)nc2c(OCc3ccccc3C(=O)OC)cccn12,,20.6 µM (active)
Cc1nc(SCC(=O)Nc2cc(C)on2)c2c3c(sc2n1)CCCC3,-22.6%,
CCOC(=O)NC(C(F)(F)F)(C(F)(F)F)P(=O)(c1ccccc1)c1ccccc1,-26.8%,
Cc1nnc(NC(=O)CCC(=O)N2CCC(C)CC2)s1,-3.07%,
COCCN(CCOC)c1nc(N)c2c(N)nc3c(c2c1C#N)CC(=O)N3Cc1ccc(Cl)cc1,-26.2%,
O=c1c(=O)n(Cc2c(F)cccc2Cl)ccn1Cc1ccccc1,-13.7%,
COc1cccc(-c2nn(-c3ccccc3)cc2/C=C(\C#N)C(=O)NCCCn2ccnc2)c1,,20.6 µM (active)
O=C(c1cc2cc(F)ccc2[nH]1)N1CCN(c2ccc(F)cc2)CC1,7.44%,
CN(C)CCCOc1ccc(-c2ccc3nccn3c2)cn1,-20.3%,
OC(c1cc(Cl)cc(Cl)c1)c1ncc(-c2ccccc2C(F)(F)F)[nH]1 (stereo not given),-29.3%,
Cn1c(-c2ccco2)nc2cc3ccccc3cc21,,20.6 µM (active)
CC(C)CC(CCc1ccccc1)OS(N)(=O)=O (stereo not given),-1.83%,
Cc1occc(=O)c1OCc1ccc(F)cc1,5.6%,
Cc1cc([N+](=O)[O-])c(NC2CCCCC2)c([N+](=O)[O-])c1,-10.4%,
